# The panel holds about 83,000 compounds, 20% with a hit somewhere; the sample as a whole holds those more often.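 For each line, cells grew in 96-well plates with the test compound present at a single concentration for 48 hours.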 Unmarked numbers belong to inactive results. Activity calls are given as the source filed them. The calls were made as follows: active = growth percent below 10; inactive = the rest.
# Tests used:
# Test in all cases: NCI-60 one-dose screen, 48 h (100 = growth as untreated, 0 = no growth, -100 = all killed)
# Settings in all cases: 10 µM unless noted
# SR leukemia = system: SR leukemia
# RPMI-8226 leukemia = system: RPMI-8226 leukemia
# OVCAR-8 ovarian = system: OVCAR-8 ovarian
# OVCAR-5 ovarian = system: OVCAR-5 ovarian
# OVCAR-4 ovarian = system: OVCAR-4 ovarian
# SK-OV-3 ovarian = system: SK-OV-3 ovarian
# IGROV1 ovarian = system: IGROV1 ovarian
# OVCAR-3 ovarian = system: OVCAR-3 ovarian
# HS 578T breast = system: HS 578T breast
# NCI/ADR-RES ovarian = system: NCI/ADR-RES ovarian
# T-47D breast = system: T-47D breast
# BT-549 breast = system: BT-549 breast
# MDA-MB-435 melanoma = system: MDA-MB-435 melanoma
# SW-620 colon = system: SW-620 colon
# MCF7 breast = system: MCF7 breast
# HCT-116 colon = system: HCT-116 colon
# HCC-2998 colon = system: HCC-2998 colon
# KM12 colon = system: KM12 colon
SMILES,growth (SR leukemia),growth (RPMI-8226 leukemia),growth (OVCAR-8 ovarian),growth (OVCAR-5 ovarian),growth (OVCAR-4 ovarian),growth (SK-OV-3 ovarian),growth (IGROV1 ovarian),growth (OVCAR-3 ovarian),growth (HS 578T breast),growth (NCI/ADR-RES ovarian),growth (T-47D breast),growth (BT-549 breast),growth (MDA-MB-435 melanoma),growth (SW-620 colon),growth (MCF7 breast),growth (HCT-116 colon),growth (HCC-2998 colon),growth (KM12 colon)
O=C(CSc1nc2sc3c(c2c(=O)n1-c1ccccc1)CCCCC3)N/N=C/c1cccc([N+](=O)[O-])c1,38.3%,73.4%,16.3%,78%,-6.2% (active),80.4%,71.1%,10.9%,-1.34% (active),44%,64.1%,38.1%,72.9%,52.4%,45.9%,4.84% (active),98%,47.6%
CCOC(=O)[C@@H]1CSC(CC)=C(C(=O)O)N1,-11.1% (active),-32% (active),101%,107%,117%,69.1%,109%,128%,109%,113%,87.3%,101%,109%,105%,108%,94.1%,111%,114%
Nc1nc2ccccc2c2c1S(=O)(=O)c1ccc(Cl)cc1C2=O,3.3% (active),-15.1% (active),8.43% (active),13.9%,7.52% (active),58.6%,27.6%,-12.5% (active),6.88% (active),24.8%,-0.213% (active),24.3%,20.5%,2.06% (active),9.68% (active),1.05% (active),41.5%,18.4%
C#CCOc1cccc(Nc2ncnc3cc(NC(=O)C=C)ccc23)c1,13%,13.3%,4.37% (active),54.3%,45.5%,29.6%,6.96% (active),6.09% (active),18.2%,14.9%,8.13% (active),7.82% (active),-1.49% (active),12.1%,20.4%,2.37% (active),60.7%,24.6%
CC(C)c1ccc(C(=O)Nc2sc3c(c2C(N)=O)CCC(=O)C3)cc1,0.332% (active),-37.1% (active),11%,8.42% (active),-85.4% (active),25.8%,9.75% (active),-35.7% (active),-4.09% (active),1.35% (active),-15.8% (active),-21.9% (active),-11% (active),-43.4% (active),5.13% (active),-41.1% (active),14.9%,1.39% (active)
O=S(=O)(Nc1ccc(Cl)c(C(F)(F)F)c1)c1ccc(-c2cnc(C3CC3)o2)cc1,3.51% (active),8.83% (active),5.21% (active),19.2%,25.7%,0.753% (active),24.3%,9.38% (active),-1.41% (active),2.96% (active),12.8%,23.7%,2.82% (active),22.4%,15.4%,10.1%,25.1%,8.14% (active)
C#CCOc1ccc2ncnc(Nc3ccc(NC(=O)C=C)cc3)c2c1,-23% (active),-29.4% (active),0.598% (active),12.2%,35%,90.6%,-59% (active),-22.3% (active),14.9%,67%,4.07% (active),-28.7% (active),-18.9% (active),-45.8% (active),-10.4% (active),-79.9% (active),82.2%,8.91% (active)
Cc1sc2nc(NCCc3c[nH]c4ccc(Cl)cc34)[nH]c(=O)c2c1C,15.7%,18.8%,38.5%,62.5%,60%,60.6%,50.8%,64.7%,25.4%,47.1%,44.9%,74.2%,39.7%,9.09% (active),32.2%,24.5%,21.5%,1.89% (active)
OCCn1cc(-c2nc(-c3c[nH]c4ncccc34)cs2)c2ccccc21,53.5%,57.8%,90.4%,90.5%,51.7%,70.2%,56.1%,81.7%,71.3%,94.6%,37.3%,76%,52.1%,91.5%,32.9%,85.2%,52%,48%
N#Cc1c(-c2ccc(Cl)cc2)c(C#N)c2c(C#N)c(N)nn2c1N,69.5%,73.9%,88%,86.9%,82.4%,70.5%,74.1%,93.8%,79.4%,96.3%,57%,75.5%,95.4%,94.7%,81.3%,96.1%,102%,92.9%
CCOC(=O)C(=O)C(C(=O)OCC)c1ccccc1 (stereo not drawn),94.7%,94.3%,120%,106%,106%,110%,122%,120%,94.2%,109%,100%,97.3%,101%,103%,101%,96.2%,114%,107%
O=C(CN1CCCCC1)Nc1nc(-c2cc3ccccc3oc2=O)cs1,89.5%,106%,98.3%,104%,95.3%,119%,92.9%,111%,93.3%,101%,87.7%,100%,104%,99.2%,88.7%,101%,104%,99.9%
Clc1ccc(/C=N\N=C\c2ccc(Cl)c(Cl)c2)cc1Cl,103%,102%,85.7%,66.9%,97.9%,87.4%,79.5%,119%,106%,77.3%,90.3%,74.2%,101%,53.8%,72.8%,53.3%,96.1%,101%
CCNCCNc1cc(-c2ccc(C(F)(F)F)cc2)c(C#N)c2nc3ccccc3n12,-47.6% (active),-38.8% (active),-47.2% (active),-61.9% (active),-61.8% (active),-94.1% (active),-78.5% (active),-88.3% (active),-46.3% (active),-49.7% (active),-59.4% (active),-73.9% (active),-96.9% (active),-73.7% (active),-71.6% (active),-95.4% (active),-99.6% (active),-85.1% (active)
N#Cc1ccc2c(c1)C(=O)c1c-2n(CCCN)c(=O)c2cc([N+](=O)[O-])ccc12,-52% (active),-45.5% (active),-71.6% (active),16.6%,-82% (active),-100% (active),-95.6% (active),-96.4% (active),-77.7% (active),-36.3% (active),-78.6% (active),-100% (active),-86.3% (active),-100% (active),-74.8% (active),-100% (active),-100% (active),-98% (active)
CCC1=C[C@@H]2C[C@]3(C(=O)OC)c4[nH]c5ccccc5c4CC[N@+](CC(=O)Nc4cc5c(cc4OC)N(C)[C@H]4[C@@](O)(C(=O)OC)[C@H](OC(C)=O)[C@]6(CC)C=CCN7CC[C@]54[C@@H]76)(C2)[C@H]13,99.4%,105%,102%,109%,104%,105%,104%,109%,99.4%,106%,105%,111%,105%,100%,103%,102%,110%,104%

# From PubChem BioAssay (NCI)
